Experimental data taken from the supplement of paper PMC11732987, “Enantioselective OTUD7B fragment discovery through chemoproteomics screening and high-throughput optimisation” (Communications Chemistry, 2025).

What was measured:
Experiment in all cases: log2 ratio of Biotin-Ahx-Ub-VS probe labelling (fragment/DMSO); higher = less target engagement (more negative = stronger competition), active = hit call of the paper (q ≤ 0.05, log2 ratio ≤ -1)
Settings in all cases: compound concentration: 200 uM; treatment time: 3 h
USP19 = target: T1, USP19 (UniProt O94966)
T1 sequence (whole entry): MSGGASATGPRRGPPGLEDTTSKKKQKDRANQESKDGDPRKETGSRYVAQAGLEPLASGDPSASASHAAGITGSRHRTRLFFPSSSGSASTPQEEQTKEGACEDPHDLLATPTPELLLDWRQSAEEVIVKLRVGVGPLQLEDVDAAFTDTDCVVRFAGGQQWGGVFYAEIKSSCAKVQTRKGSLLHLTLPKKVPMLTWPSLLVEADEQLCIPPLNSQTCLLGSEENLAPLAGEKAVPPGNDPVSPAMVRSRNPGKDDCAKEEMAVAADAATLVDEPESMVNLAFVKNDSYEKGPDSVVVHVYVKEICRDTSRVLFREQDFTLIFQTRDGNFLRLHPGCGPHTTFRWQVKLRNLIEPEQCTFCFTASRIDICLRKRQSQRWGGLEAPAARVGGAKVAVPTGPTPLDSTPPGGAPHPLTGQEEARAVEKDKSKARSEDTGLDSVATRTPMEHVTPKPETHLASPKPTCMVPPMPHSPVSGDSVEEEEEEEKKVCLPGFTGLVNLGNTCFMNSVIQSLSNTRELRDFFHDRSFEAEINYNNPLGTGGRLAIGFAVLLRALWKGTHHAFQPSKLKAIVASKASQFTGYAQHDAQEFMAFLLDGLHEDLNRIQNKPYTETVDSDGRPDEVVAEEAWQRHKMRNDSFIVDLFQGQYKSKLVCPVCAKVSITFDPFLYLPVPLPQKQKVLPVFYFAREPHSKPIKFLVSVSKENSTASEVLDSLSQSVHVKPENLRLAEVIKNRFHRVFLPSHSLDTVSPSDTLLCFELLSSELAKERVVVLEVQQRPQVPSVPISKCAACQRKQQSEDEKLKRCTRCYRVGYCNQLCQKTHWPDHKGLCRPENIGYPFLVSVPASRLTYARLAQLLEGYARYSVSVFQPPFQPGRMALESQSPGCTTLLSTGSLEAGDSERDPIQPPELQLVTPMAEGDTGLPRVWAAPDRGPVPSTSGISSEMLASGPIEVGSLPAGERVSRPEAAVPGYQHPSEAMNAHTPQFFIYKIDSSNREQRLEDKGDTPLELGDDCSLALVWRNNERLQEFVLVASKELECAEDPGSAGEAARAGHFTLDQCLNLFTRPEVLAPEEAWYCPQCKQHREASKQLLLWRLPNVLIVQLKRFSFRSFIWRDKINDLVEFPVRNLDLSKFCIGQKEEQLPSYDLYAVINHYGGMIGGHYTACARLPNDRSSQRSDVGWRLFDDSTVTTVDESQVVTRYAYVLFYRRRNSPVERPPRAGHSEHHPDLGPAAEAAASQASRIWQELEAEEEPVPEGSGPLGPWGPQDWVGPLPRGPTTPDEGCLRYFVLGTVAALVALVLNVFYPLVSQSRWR
In short: (§1)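 Fragment (200 µM) or vehicle was incubated for 3 h with triplicate HEK293T lysate samples of 495 µg, which were then treated with Biotin-Ahx-Ub-VS at 0.5 µM final for 1 h. Labelled DUBs were enriched on NeutrAvidin, digested with LysC and trypsin, and analysed by diaPASEF LC-MS/MS. Values are average log2 fragment/vehicle ratios from an unpaired t-test on global-median-normalised Spectronaut label-free quantities, using proteins with ≥2 unique peptides.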

USP22 = target: T2, USP22 (UniProt Q9UPT9)
T2 sequence (whole entry): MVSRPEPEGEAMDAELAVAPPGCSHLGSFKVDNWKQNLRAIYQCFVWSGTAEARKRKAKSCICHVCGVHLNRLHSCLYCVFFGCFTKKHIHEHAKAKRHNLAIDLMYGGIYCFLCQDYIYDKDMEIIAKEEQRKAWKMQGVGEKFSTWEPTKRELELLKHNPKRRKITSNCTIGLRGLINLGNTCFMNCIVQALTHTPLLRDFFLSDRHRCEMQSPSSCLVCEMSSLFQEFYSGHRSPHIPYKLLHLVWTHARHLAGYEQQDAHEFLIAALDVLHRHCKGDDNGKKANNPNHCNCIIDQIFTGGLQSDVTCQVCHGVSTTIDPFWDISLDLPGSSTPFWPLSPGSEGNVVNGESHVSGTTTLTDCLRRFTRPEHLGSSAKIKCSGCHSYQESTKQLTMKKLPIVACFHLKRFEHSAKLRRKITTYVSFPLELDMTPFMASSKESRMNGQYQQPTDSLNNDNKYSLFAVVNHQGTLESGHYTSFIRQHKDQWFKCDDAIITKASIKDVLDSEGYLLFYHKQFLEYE
In short: as §1

USP24 = USP24 (UniProt Q9UPU5)
USP24, sequence (Q9UPU5 whole entry): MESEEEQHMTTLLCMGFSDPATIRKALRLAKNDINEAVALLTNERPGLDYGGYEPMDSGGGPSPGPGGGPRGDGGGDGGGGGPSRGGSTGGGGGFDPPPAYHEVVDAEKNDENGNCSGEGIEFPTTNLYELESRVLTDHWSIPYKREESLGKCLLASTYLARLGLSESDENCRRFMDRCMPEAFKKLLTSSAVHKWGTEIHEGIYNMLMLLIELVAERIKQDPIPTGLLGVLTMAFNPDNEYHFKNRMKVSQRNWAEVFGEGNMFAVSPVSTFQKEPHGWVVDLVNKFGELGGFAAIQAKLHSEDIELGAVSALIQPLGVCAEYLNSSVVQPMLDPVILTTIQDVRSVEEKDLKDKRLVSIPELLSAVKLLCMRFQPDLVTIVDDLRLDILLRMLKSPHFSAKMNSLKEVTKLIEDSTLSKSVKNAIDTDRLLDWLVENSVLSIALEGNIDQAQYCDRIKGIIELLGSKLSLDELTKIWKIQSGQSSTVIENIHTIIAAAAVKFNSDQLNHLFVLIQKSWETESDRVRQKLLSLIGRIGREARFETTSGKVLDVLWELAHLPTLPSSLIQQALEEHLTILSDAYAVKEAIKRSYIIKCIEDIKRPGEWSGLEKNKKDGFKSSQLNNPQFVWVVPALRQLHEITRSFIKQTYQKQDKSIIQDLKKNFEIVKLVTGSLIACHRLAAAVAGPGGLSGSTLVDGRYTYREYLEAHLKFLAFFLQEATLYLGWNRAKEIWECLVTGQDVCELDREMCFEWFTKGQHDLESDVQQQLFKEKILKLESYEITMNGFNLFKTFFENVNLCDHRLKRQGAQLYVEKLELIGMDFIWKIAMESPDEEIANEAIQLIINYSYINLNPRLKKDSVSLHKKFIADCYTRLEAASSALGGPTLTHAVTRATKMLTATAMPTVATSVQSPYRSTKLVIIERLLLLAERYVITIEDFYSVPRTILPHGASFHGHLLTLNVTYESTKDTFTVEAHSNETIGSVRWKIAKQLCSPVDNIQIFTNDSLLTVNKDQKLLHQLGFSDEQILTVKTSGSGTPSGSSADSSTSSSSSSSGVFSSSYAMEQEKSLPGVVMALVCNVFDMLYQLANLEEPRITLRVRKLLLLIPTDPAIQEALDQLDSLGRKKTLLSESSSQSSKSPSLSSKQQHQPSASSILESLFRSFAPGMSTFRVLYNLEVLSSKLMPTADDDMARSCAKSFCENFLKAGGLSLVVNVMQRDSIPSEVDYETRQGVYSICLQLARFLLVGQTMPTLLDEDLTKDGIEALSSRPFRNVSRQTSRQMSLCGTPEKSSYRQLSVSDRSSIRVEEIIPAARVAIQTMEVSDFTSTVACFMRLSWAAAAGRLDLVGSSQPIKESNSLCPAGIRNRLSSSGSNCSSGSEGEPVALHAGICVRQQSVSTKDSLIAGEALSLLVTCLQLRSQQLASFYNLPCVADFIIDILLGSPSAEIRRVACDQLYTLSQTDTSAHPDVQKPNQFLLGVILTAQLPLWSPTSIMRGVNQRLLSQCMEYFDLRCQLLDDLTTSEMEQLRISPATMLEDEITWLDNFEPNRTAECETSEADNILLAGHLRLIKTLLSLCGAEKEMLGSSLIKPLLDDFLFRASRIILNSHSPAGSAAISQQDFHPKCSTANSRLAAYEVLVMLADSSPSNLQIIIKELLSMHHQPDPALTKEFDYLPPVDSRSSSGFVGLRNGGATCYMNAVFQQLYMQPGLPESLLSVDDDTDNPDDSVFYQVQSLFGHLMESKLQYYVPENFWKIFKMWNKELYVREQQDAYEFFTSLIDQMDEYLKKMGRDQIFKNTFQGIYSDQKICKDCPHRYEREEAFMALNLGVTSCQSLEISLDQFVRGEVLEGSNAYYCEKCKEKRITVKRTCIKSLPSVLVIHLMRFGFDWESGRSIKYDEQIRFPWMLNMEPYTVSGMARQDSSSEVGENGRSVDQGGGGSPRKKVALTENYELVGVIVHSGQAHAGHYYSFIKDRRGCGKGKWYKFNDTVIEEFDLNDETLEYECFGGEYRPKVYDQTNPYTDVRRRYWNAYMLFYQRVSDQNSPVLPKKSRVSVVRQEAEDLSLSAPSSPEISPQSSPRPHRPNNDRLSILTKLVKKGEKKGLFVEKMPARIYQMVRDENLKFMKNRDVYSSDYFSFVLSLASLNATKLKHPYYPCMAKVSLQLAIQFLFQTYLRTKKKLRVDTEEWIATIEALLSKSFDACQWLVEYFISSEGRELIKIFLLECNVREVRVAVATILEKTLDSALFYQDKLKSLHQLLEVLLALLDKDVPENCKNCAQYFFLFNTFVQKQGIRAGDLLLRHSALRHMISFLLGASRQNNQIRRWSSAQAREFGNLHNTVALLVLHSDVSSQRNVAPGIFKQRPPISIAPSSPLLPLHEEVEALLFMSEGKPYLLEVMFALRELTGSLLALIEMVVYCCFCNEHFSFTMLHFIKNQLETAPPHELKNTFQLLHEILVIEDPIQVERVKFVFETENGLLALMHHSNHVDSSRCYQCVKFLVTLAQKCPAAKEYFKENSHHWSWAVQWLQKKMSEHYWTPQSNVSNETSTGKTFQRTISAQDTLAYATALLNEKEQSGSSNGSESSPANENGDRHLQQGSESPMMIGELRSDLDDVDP
In short: as §1

USP25 = target: T3, USP25 (UniProt Q9UHP3)
T3 sequence (whole entry): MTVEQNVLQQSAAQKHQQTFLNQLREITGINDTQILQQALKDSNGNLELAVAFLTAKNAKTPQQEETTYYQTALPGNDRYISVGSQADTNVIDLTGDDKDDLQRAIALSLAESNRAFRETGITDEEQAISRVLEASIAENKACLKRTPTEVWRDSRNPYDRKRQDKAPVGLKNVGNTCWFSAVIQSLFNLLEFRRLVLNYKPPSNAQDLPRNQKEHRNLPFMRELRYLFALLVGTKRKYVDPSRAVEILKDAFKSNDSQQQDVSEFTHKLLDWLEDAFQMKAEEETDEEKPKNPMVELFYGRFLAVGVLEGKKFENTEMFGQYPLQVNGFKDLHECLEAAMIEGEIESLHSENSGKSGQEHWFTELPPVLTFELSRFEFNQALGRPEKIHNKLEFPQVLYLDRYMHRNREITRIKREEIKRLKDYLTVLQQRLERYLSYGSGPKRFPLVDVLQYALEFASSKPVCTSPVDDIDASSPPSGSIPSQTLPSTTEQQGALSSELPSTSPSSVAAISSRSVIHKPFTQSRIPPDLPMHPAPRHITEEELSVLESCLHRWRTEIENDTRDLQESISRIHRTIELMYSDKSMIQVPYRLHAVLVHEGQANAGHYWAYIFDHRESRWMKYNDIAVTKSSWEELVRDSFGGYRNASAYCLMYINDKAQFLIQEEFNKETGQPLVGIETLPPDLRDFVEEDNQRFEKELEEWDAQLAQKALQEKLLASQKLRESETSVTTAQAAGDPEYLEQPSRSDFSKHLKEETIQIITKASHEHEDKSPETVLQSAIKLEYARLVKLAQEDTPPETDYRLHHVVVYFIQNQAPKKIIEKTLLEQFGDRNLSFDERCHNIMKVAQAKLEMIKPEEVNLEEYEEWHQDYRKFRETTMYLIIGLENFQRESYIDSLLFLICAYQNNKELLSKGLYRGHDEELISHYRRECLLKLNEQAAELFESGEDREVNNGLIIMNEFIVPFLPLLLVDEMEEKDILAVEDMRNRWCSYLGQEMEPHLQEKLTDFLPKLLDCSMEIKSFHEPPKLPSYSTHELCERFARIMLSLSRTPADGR
In short: as §1

USP28 = target: T4, USP28 (UniProt Q96RU2)
T4 sequence (whole entry): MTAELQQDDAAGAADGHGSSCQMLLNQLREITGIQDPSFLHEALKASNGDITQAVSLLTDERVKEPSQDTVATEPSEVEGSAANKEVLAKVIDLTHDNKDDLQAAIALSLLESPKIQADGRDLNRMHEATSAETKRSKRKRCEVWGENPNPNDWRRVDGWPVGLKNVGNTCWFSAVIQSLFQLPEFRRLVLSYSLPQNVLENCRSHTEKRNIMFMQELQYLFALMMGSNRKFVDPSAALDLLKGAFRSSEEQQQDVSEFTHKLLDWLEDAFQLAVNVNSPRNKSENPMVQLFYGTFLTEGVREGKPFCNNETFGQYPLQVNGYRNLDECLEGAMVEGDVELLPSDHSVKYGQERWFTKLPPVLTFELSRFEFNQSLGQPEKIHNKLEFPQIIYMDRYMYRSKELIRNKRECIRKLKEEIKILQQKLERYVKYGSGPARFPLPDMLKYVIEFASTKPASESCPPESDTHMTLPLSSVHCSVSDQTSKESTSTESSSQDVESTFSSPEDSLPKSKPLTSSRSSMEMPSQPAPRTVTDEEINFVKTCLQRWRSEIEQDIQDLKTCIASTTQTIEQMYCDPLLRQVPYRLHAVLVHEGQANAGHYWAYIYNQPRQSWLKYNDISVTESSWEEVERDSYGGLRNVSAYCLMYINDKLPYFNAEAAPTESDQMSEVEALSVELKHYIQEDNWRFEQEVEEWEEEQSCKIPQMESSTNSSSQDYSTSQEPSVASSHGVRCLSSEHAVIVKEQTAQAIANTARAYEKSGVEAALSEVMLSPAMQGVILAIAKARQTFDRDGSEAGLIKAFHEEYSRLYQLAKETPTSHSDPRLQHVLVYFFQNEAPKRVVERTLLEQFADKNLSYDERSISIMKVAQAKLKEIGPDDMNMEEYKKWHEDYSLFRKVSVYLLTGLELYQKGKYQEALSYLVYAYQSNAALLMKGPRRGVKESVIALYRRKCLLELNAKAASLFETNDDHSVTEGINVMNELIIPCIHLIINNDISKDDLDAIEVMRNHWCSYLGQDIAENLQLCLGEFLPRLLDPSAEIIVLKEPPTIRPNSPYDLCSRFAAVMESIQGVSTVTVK
In short: as §1

Measured: log2 ratio of Biotin-Ahx-Ub-VS probe labelling

CN(C)C(=O)c1ccc(CNC(=O)CCl)cc1
inactive: USP19 0.123 | USP22 0.0551 | USP24 0.117 | USP25 -0.513 | USP28 -0.359
